Laboratory results: PubChem BioAssay AID588382 (National Center for Advancing Translational Sciences (NCATS), 2011)
About 150 (12%) of roughly 1,300 compounds were called active. About 30% were inconclusive and are not listed. Calls come from the whole dose curve; as a rule, active = well fitted cell-killing curve with a large enough effect; inconclusive = small, poorly fitted or top-dose-only effect, or effect the other way; inactive = flat fitted curve, though single readings scatter. Shown is part of a subset that was picked to be rich in actives. A call without a number means that no potency is given here.
Potency is the fitted concentration of half-maximal effect.

Assay: qHTS of small molecules that selectively kill Giardia lamblia: Hit Validation in HepG2 cytotox;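 note: compound exposure lasted overnight at 37 deg C; nearly all actives have a fitted effect of over 55% in size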
Details: cell viability; Potency: HepG2 cytotoxicity; series mostly up to 38.3 µM
In short: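 HepG2 cells seeded and incubated overnight at 37 deg C, then 23 nL compound added by pintool and incubated overnight at 37 deg C. Viability read as ATP luminescence with ATPLite after 15 min at room temperature.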
For CN(Cc1ccccc1)C(=O)c1ccc([N+](=O)[O-])o1, the Potency was “inactive”. In the case of Cc1cnc(N=Nc2ccccc2)[nH]1, the Potency is reported as “inactive”. For Cc1ncc([N+](=O)[O-])n1CCOC(=O)c1cc(Cl)cc(Cl)c1N, the Potency was “inactive”. In the case of CCS(=O)(=O)CCn1c([N+](=O)[O-])cnc1C, the Potency is reported as “inactive”. In the case of CC(=O)CSc1ccc(-c2nc3ccccc3[nH]2)cn1, the Potency is reported as 14.7 µM (active). For Cc1nc2cc(NC(=O)c3ccc([N+](=O)[O-])s3)ccc2s1, the Potency was “inactive”. For O=C(Nc1ncc([N+](=O)[O-])s1)c1cccc([N+](=O)[O-])c1, the Potency was 3.29 µM (active). For Cc1cc(C(=O)COc2cccnc2[N+](=O)[O-])c(C)n1Cc1cccs1, the Potency was “inactive”. For COc1cccc2sc(N3CCN(C(=O)c4ccc([N+](=O)[O-])o4)CC3)nc12, the Potency was “inactive”. With CN(C(=O)c1ccc(N2CCCCC2)c([N+](=O)[O-])c1)C1CCS(=O)(=O)C1 (stereo unspecified) the Potency was “inactive”. With CCC1CCCCN1C(=O)c1ccc([N+](=O)[O-])o1 (stereo unspecified) the Potency was “inactive”. In the case of O=[n+]1c2c(n([O-])c3cc(Br)ccc31)CCCC2, the Potency is reported as “inactive”. For COc1cc2nc(N3CCN(c4cc(C)ccc4C)CC3)nc(N)c2cc1OC, the Potency was 9.27 µM (active). In the case of Cc1onc(-c2ccccc2)c1C(=O)N/N=C/c1ccc([N+](=O)[O-])c(O)c1, the Potency is reported as “inactive”. In the case of Cc1ccc([C@H]2C(C(=O)O)=CC[C@@H](c3cccc(Cl)c3)N2S(=O)(=O)c2ccc(C)cc2)cc1, the Potency is reported as “inactive”. In the case of O=[N+]([O-])C(/C=C(/Cl)[N+](=O)[O-])=C(N1CCCCC1)N1CCCCC1, the Potency is reported as “inactive”. For O=[N+]([O-])c1ccc(/C=N/n2c(CO)nc3ccccc32)s1, the Potency was “inactive”. For O=C(Nc1ccc(-c2nc3ncccc3o2)cc1)c1ccc([N+](=O)[O-])o1, the Potency was 4.65 µM (active). For CCOC(=O)c1c(C)[nH]c(C)c1S(=O)(=O)N1CCN(c2ccc([N+](=O)[O-])cc2)CC1, the Potency was “inactive”. In the case of COc1ccc2c3n([n+]([O-])c2c1)CCN=C3c1cc(Cl)c(N)c(Cl)c1, the Potency is reported as “inactive”. With CC(C)(C)C(=O)N1CCN(c2ccc(NC(=O)c3ccc([N+](=O)[O-])o3)cc2)CC1 the Potency was 6.56 µM (active). In the case of Cc1ccc(OCC(=O)Nc2nc(C)c(Cl)cc2Cl)c([N+](=O)[O-])n1, the Potency is reported as “inactive”. With CCOC(=O)Cc1csc(SCC(=O)NC2CCCCC2)n1 the Potency was “inactive”. For COc1cc(/C=C/c2onc(C)c2[N+](=O)[O-])cc(OC)c1OC, the Potency was “inactive”. With CCOC(=O)N1C(C)CN(/[N+]([O-])=N/Oc2ccc([N+](=O)[O-])cc2[N+](=O)[O-])CC1C (stereo unspecified) the Potency was “inactive”. For CCOC(=O)Cn1c(=NC(=O)c2ccc([N+](=O)[O-])s2)sc2ccccc21, the Potency was “inactive”. For CC(C)OC(=O)Nc1ccc2c(c1)N(C(=O)N1CCN(C)CC1)c1ccccc1CC2, the Potency was 0.521 µM (active). For COCCNc1cc(NCCOC)c([N+](=O)[O-])cc1[N+](=O)[O-], the Potency was “inactive”. With CS(=O)(=O)N1CCN(c2ccc([N+](=O)[O-])c3cccnc23)CC1 the Potency was “inactive”. With CC(C)(C)[C@H](N)C(=O)N[C@H]1CCC2C3CC=C4C[C@@H](O)CC[C@]4(C)C3CC[C@@]21C (stereo partly specified) the Potency was 2.33 µM (active). With CC(=O)Oc1ccc2c(=O)c(Oc3ccccc3[N+](=O)[O-])coc2c1 the Potency was “inactive”. In the case of COc1ccc(-c2nc(NCCCN(C)C)c3ccccc3n2)cc1, the Potency is reported as “inactive”. For CC/C=C1/N=C2C(=O)N(C)C(=O)N=C2N(C)N1, the Potency was 3.29 µM (active). With COc1ccccc1C1OC2=C(Nc3ccc([N+](=O)[O-])cc3N2)C1=O (stereo unspecified) the Potency was “inactive”. With COc1cc(/C=C/c2ccc3cccc(OC)c3n2)c(O)c([N+](=O)[O-])c1 the Potency was “inactive”. In the case of CC1(C)CC(N=c2cc(-c3ccccc3)oc3ccc(Cl)cc23)CC(C)(C)N1, the Potency is reported as 8.26 µM (active). In the case of O=C(/C=C/c1cccnc1)/C=C/c1cccnc1, the Potency is reported as 3.69 µM (active). In the case of Cc1ccc(-c2[nH][nH]c(=O)c(=O)c2N=Nc2ccccc2)cc1, the Potency is reported as “inactive”. With Cc1cc(N/N=C/c2ccc([N+](=O)[O-])o2)nc2ccccc12 the Potency was “inactive”. For C=CCNC(=O)c1ccccc1NC(=O)COc1ccccc1, the Potency was “inactive”. With CCN(c1ccccc1)S(=O)(=O)c1cccc(C(=O)OCc2nc3sc(C)c(C)c3c(=O)[nH]2)c1 the Potency was “inactive”. In the case of COc1ccc(NC(=O)c2ccc([N+](=O)[O-])o2)cc1, the Potency is reported as 3.69 µM (active). With CCn1ncc([N+](=O)[O-])c1C(=O)Nc1nc2cccc(C)c2s1 the Potency was “inactive”. In the case of O=c1cc[nH]c2ccc([N+](=O)[O-])cc12, the Potency is reported as “inactive”. With COc1ccc(-n2nc([N+](=O)[O-])c(=NCCC3=CCCCC3)n2O)cc1 the Potency was “inactive”. With Cc1ccc(S(=O)(=O)N2[C@@H](c3ccccc3F)C(C(=O)O)=CC[C@H]2c2cccc(C)c2)cc1 the Potency was “inactive”. In the case of Cc1ccccc1NC(NC(=O)OCCn1c([N+](=O)[O-])cnc1C)C(Cl)(Cl)Cl (stereo unspecified), the Potency is reported as “inactive”. In the case of Cc1ccc(S(=O)(=O)N2CC(C(=O)O)=CC[C@H]2c2ccc(Cl)cc2)cc1, the Potency is reported as “inactive”. In the case of O=C(Nc1cccc(Cl)c1N1CCOCC1)c1ccc([N+](=O)[O-])o1, the Potency is reported as “inactive”. With CCC(=O)N1CCN(c2ccc(Cl)cc2NC(=O)c2ccc([N+](=O)[O-])o2)CC1 the Potency was “inactive”. For CCc1ccc(-c2nc3c(=O)n(C)c(=O)nc-3n(CC)n2)cc1, the Potency was 1.85 µM (active). With COc1cc(C2CC(=O)Oc3cc(C)c(Cl)c(C)c32)cc(OC)c1OC (stereo unspecified) the Potency was “inactive”. For Cc1ccc(S(=O)(=O)N2[C@@H](c3ccccc3)C(C(=O)O)=CC[C@H]2c2ccc3c(c2)OCO3)cc1, the Potency was “inactive”. For COc1ccccc1CNC(=O)CSc1ccsc1[N+](=O)[O-], the Potency was “inactive”. For Cc1ccc(C)c(Sc2ccc(NC(=O)CCl)cc2)c1, the Potency was “inactive”. For Cc1ccc(CNC(=O)c2ccc([N+](=O)[O-])o2)cc1, the Potency was “inactive”. With Cc1cnc([N+](=O)[O-])n1CCOC(=O)c1cccc(F)c1 the Potency was “inactive”. With COc1ccc2c(c1)C1OCCC1C(c1ccco1)N2 (stereo unspecified) the Potency was 10.4 µM (active). For N#Cc1sc(NCc2cccc(Cl)c2)nc1Cl, the Potency was “inactive”. In the case of CCN(CC(=O)NCc1cccs1)C(=O)c1ccc([N+](=O)[O-])o1, the Potency is reported as “inactive”. For COc1ccc(-c2nn(-c3ccccc3)cc2C(=O)N/N=C/c2ccc([N+](=O)[O-])o2)cc1, the Potency was “inactive”. In the case of OCCSc1nc(-c2ccccc2)nc2ccc(F)cc12, the Potency is reported as “inactive”. For Cc1[nH]n(S(=O)(=O)c2ccccc2)c(=O)c1N=Nc1cccc(Cl)c1, the Potency was “inactive”. With CC(=O)c1c(COC(=O)c2ccccc2Cl)nc2ccccc2[n+]1[O-] the Potency was “inactive”. For COc1cc2c(c3oc(-c4ccccc4)cc(=O)c13)C=CC(C)(C)O2, the Potency was “inactive”. With O=[N+]([O-])c1[nH]cnc1/C=C/c1ccccc1 the Potency was “inactive”. With O=C(O)C=C(Br)Br the Potency was “inactive”. With Cc1cnc([N+](=O)[O-])n1CCOC(=O)NC(=O)c1ccc(C(F)(F)F)cc1 the Potency was “inactive”. In the case of Cc1ccc(OCC(=O)Nc2ccc(C)c(F)c2)c([N+](=O)[O-])n1, the Potency is reported as “inactive”. In the case of N#Cc1c(Nc2ccccc2)[n+]([O-])c2ccc(Cl)cc2[n+]1[O-], the Potency is reported as 3.29 µM (active). In the case of CCN(CC)CCCNc1nc2ccccc2c2[nH]c3ccc(OC)cc3c12, the Potency is reported as 2.61 µM (active). With CCOC(=O)N/N=C\c1ccc([N+](=O)[O-])s1 the Potency was “inactive”. With O=C(N/N=C/c1ccc([N+](=O)[O-])o1)c1cn2ccc3ccccc3c2n1 the Potency was “inactive”. With O=[N+]([O-])c1ncccc1Oc1nc(-c2cccnc2)nc2ccccc12 the Potency was “inactive”. With CN(C)c1cc(NC(=O)CNC(C)(C)CC(C)(C)C)c2ccccc2n1 the Potency was “inactive”. In the case of OC(COc1cccc2ccccc12)CN1CCN(c2ccc(Cl)cc2)CC1 (stereo unspecified), the Potency is reported as “inactive”. With O=C(/C=C/c1ccc(O)c([N+](=O)[O-])c1)c1ccc2ccccc2c1 the Potency was “inactive”. With Cc1ccc(C2=NCCn3c2c2ccc(C(F)(F)F)cc2[n+]3[O-])cc1 the Potency was “inactive”. In the case of Cc1ncc([N+](=O)[O-])n1CCOC(=O)NC(Nc1ccc(F)cc1)C(Cl)(Cl)Cl (stereo unspecified), the Potency is reported as “inactive”. For COc1cc2c(cc1OC)-c1c(OC)c(OC)cc3ccnc(c13)C2=O, the Potency was “inactive”. In the case of N#C/C(=C\c1ccc(O)c([N+](=O)[O-])c1)C(=O)NCc1ccccc1, the Potency is reported as “inactive”. In the case of Cc1ncc([N+](=O)[O-])n1CCOC(=O)c1ccccc1, the Potency is reported as “inactive”. For Cc1ccc(CN=c2c([N+](=O)[O-])nn(-c3ccc4c(c3)OCCO4)n2O)cc1, the Potency was “inactive”. In the case of Cc1onc(-c2ccccc2)c1C(=O)N(Cc1ccccc1)C(C)C, the Potency is reported as “inactive”. With COc1ccc(CC(NC(C)=O)C(=O)NC2CCN(c3ncccc3[N+](=O)[O-])CC2)cc1 (stereo unspecified) the Potency was “inactive”. For O=C(Nc1nnc(C23CC4CC(CC(C4)C2)C3)s1)c1ccco1, the Potency was “inactive”. For Cc1ccc2nc(N/N=C\c3ccc([N+](=O)[O-])o3)nc(-c3ccccc3)c2c1, the Potency was “inactive”. In the case of Cc1ncc([N+](=O)[O-])n1CCOC(=O)NC(NCc1ccccc1)C(Cl)(Cl)Cl (stereo unspecified), the Potency is reported as “inactive”. For Cc1ccc(C2=NCCn3c2c2ccccc2[n+]3[O-])cc1, the Potency was “inactive”. With CCOC(=O)N/N=C\c1ccc([N+](=O)[O-])o1 the Potency was “inactive”. In the case of O=C(NCCO)c1ccc2c3n(nc2c1)-c1ccccc1CO3, the Potency is reported as 2.93 µM (active). With O=c1c2c(-c3ccccc3)csc2ncn1/N=C/c1ccc(O)c([N+](=O)[O-])c1 the Potency was “inactive”. For Cc1ccc([C@@H]2CC=C(C(=O)O)[C@H](c3ccccc3)N2S(=O)(=O)c2ccc(C)cc2)cc1, the Potency was “inactive”. With Cc1cnc([N+](=O)[O-])n1CCOC(=O)NC(=O)c1ccccc1 the Potency was “inactive”. In the case of Cc1nc2c(ccc3nc(NC(=O)c4ccc5c(c4)OCCO5)sc32)s1, the Potency is reported as 1.85 µM (active). With O=C(c1ccc([N+](=O)[O-])o1)N1CCOCC1 the Potency was “inactive”. For O=C(Cc1ccc(-n2c(=O)c3sccc3n(CC(=O)Nc3ccccc3)c2=O)cc1)NCc1ccco1, the Potency was “inactive”. For CCN(CC)CCOC(=O)c1ccc(N/C=C(/C#N)c2nc(-c3cc4ccccc4oc3=O)cs2)cc1, the Potency was “inactive”. For NC(=O)CCn1c(C(=O)c2cccc([N+](=O)[O-])c2)c2ccccc2[n+]1[O-], the Potency was “inactive”. In the case of CCOC(=O)Cc1csc(NC(=S)NC(=O)c2ccc(C)cc2)n1, the Potency is reported as 2.93 µM (active). For O=C1/C(=C/c2ccncc2)CCC/C1=C\c1ccncc1, the Potency was 4.14 µM (active).
